Rows were chosen to be rich in hits. Some 4.1% of all compounds tested hit in one or more screens of this group.
ssDAF-12 act = S. stercoralis DAF-12 nuclear receptor activators, primary screen, cell-based, luminescence, HEK293, GRIP1 co-expression, lit1-tk-luc; Nuclear hormone receptor DAF-12 (Strongyloides stercoralis); HEK293 ssDAF-12/GRIP1 lit1-tk-luc reporter; % of 3 µM dafachronic acid response; activation, % at 6.8 µM; 370,000 compounds, 1% hits;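 active means activation above the mean over all tested compounds plus 3 SD, cut at about 0.9% in these data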;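 further: 0% = DMSO-only wells and 100% = 3 µM delta7-dafachronic acid wells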
hgDAF12 agonist = H. glycines DAF-12 receptor agonists, primary screen, cell-based, luminescence, HEK293, GAL4 fusion, UAS-luciferase. 370,000 compounds, 1.8% hits. Nuclear hormone receptor DAF-12 (Heterodera glycines), GAL4 fusion. activation, % at 6.8 µM. HEK293 GAL4-hgDAF12 UAS-luciferase reporter, agonist luminescence; normalized to butyrate control. AID 687014, 2013;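 active means activation above a cutoff set at the mean of all screened compounds plus 3 SD, cut at about 10% in these data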;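 further: 0% = DMSO wells and 100% = sodium butyrate wells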
DAX1 inh-1 = DAX1 (NR0B1) inhibitors on StAR promoter, primary screen, cell-based, luminescence, SF-1 (NR5A1), full-length DAX-1; HEK293T StAR-luciferase reporter, SF-1/DAX-1 repression relief; inhibition, % at 6.8 µM; 370,000 compounds, 1.1% hits; AID 652010, 2013;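 active means inhibition above the mean over all tested compounds plus 3 SD, cut at about 3.6% in these data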;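 further: 0% = DAX-1 cells with DMSO and 100% = cells lacking DAX-1 with DMSO; higher inhibition means more luminescence from relief of DAX-1 repression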
DAX1 inh-2 = DAX1 (NR0B1) inhibitors, primary screen, cell-based, HEK293, Gal4-DAX1, luciferase luminescence | Nuclear receptor subfamily 0 group B member 1 (Homo sapiens), P51843 | HEK293 Gal4-DAX1 luciferase reporter | inhibition, % at 6.75 µM | AID 504766, 2011 | 340,000 compounds, 0.99% hits;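 active means inhibition above the mean over all tested compounds plus 3 SD, cut at about 4.2% in these data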;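 further: 0% = DAX1-transfected cells with DMSO and 100% = empty-vector control cells with DMSO; inhibition shows as a rise in luminescence from relieved DAX1 repression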
hcDAF-12 act = H. contortus DAF-12 nuclear receptor activators, primary screen, cell-based, luminescence, HEK293, lit1-tk-luc reporter. 370,000 compounds, 1.4% hits. HEK293 hcDAF-12 lit1-tk-luc reporter; 0% DMSO, 100% Δ7-dafachronic acid. activation, % at 6.8 µM;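 active means activation above the mean of all tested compounds plus 3 SD, cut at about 5.5% in these data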;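 further: 100% = response to 3 µM Δ7-dafachronic acid high control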
hgDAF12 conf = H. glycines DAF-12 receptor agonists, confirmation, cell-based, luminescence, HEK293, GAL4-LBD fusion; shares compounds with hgDAF12 agonist; activation, % at 6.8 µM; 3,300 compounds, 80% hits; HEK293 GAL4-hgDAF12 luciferase reporter, agonist mode; percent of butyrate response;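 active means mean activation over triplicate wells above the hit cutoff derived from the earlier primary screen, cut at about 11% in these data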;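 further: 0% = DMSO low control and 100% = 2 mM sodium butyrate high control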
LXRb DAF12 ctr = LXR agonists, Gal4 luciferase reporter, confirmation, counter-screen for hgDAF-12 agonist project, cell-based, luminescence, HEK293, H. glycines campaign; shares compounds with hgDAF12 agonist; 24 h; activation, % at 6.8 µM; 3,300 tested, under 10 active; AID 743051, 2013;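 active means mean activation of the triplicate above a set limit carried over from the primary screen, none filed active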
Target sequence (P55055 whole entry, looked up, the tested form may be a part): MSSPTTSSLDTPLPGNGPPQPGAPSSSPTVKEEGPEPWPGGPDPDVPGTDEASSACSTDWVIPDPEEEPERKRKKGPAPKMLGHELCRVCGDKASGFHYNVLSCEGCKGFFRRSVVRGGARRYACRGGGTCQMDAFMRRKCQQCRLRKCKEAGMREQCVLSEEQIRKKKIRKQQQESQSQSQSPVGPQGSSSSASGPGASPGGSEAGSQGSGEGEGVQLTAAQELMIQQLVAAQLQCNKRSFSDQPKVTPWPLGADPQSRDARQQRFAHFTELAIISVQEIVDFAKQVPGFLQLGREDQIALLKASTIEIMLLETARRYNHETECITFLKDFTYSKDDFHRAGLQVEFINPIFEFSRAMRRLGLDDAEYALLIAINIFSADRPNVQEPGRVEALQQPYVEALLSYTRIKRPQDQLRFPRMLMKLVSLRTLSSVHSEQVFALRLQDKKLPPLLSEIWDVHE
An asterisk follows results filed as active; nt = not tested or not shown.

SMILES	ssDAF-12 act	hgDAF12 agonist	DAX1 inh-1	DAX1 inh-2	hcDAF-12 act	hgDAF12 conf	LXRb DAF12 ctr
Cc1ccc(/C=C/C2=NN(C)C(=O)CC2)cc1	0	14*	3	1	3	15*	1
CC(=O)Nc1ccc(C)c([N+](=O)[O-])c1	-1	-1	0	-1	-3	nt	nt
COc1ccc2c(CCN3C(=O)c4ccccc4C3=O)c(-c3c(CCN4C(=O)c5ccccc5C4=O)c4ccccc4n3C(=O)OC(C)(C)C)[nH]c2c1	-2	-3	nt	nt	-1	nt	nt
CC(CCN1CCC(C(O)(c2ccccc2)c2ccccc2)CC1)Oc1cc(F)cc(C#N)c1 (centres undefined)	-1	-1	0	nt	3	nt	nt
Cc1ccc2nc(-c3ccc(NS(=O)(=O)c4c(C)n(C)c(=O)n(C)c4=O)cc3)sc2c1	0	20*	3	6.3*	5	17*	1
CCN(CC)c1ccc(/C=N/NC(=O)c2ccco2)cc1	0	17*	1	-2	5	21*	1
CCOC(=O)[C@@]12CCCC3=C1N(CCC3)C(=O)[C@H]2CC(=O)NCc1ccccc1	-1	-1	0	nt	-2	nt	nt
COc1cc(/C=N/OCC(=O)Nc2cc(C)cc(C)c2)ccc1OCc1ccc(Cl)cc1	-1	16*	1	-1	5	10	1
C[C@H](O)[C@@H]1C(=O)N2CCc3c([nH]c4c(-c5ccc6c(c5)OCO6)cccc34)[C@@H]2C[C@@H]1N(C)C(=O)Nc1ccccc1	1	2	1	nt	-3	nt	nt
Cc1ccc2oc(-c3ccco3)cc(=O)c2c1	0	14*	4	0	2	17*	1
CC(C)c1ccc(CN(C(=O)c2cc3ccccc3oc2=O)C2CCS(=O)(=O)C2)cc1 (centres undefined)	-1	1	0	0	0	nt	nt
COc1ccc(CCNc2cc(C)nc3c(-c4ccccc4OC)cnn23)cc1OC	-1	-1	-1	0	-3	nt	nt
c1cc(-c2cc3cc(N4CCOCC4)ccc3o2)cs1	0	15*	3	4.8*	5	14*	1
Cc1c(/C=C/C(=O)c2ccccc2)cnn1C	-1	5	0	4	1	nt	nt
O=C(CSc1nnc(-c2ccccc2)n1-c1ccccc1)Nc1ccccc1-c1ccccc1	-2	-3	-2	nt	-3	nt	nt
C=CCn1c(Cc2cccs2)nnc1SCC(=O)Nc1ccc(OCc2ccccc2)cc1	-2	4	-2	nt	-3	nt	nt
COc1ccc2nc(N(CCN(C)C)C(=O)c3ccc4ncsc4c3)sc2c1	0	14*	3.9*	0	6.0*	19*	1
CC(=O)c1sc(NC(=O)c2cnc(Cl)c(Cl)c2)nc1C	0	6	1	1	4	nt	nt
Cc1cc(C)n(-c2cc(N3CCOCC3)ncn2)n1	-1	-1	-1	0	-2	nt	nt
CNc1cccc(-c2cccc(O)c2)n1	-1	17*	2	nt	0	9	0
O=C(Nc1ccc2c(c1)OCCO2)NC12CC3CC(CC(C3)C1)C2	-1	14*	2	1	4	17*	1
COCc1cc(N2CCNC[C@@H]2C)ccc1N1C[C@@H](C)O[C@@H](C)C1	-1	0	1	nt	-2	nt	nt
O=C(O)c1ccc(NC(=O)C2C3CCC(O3)C2C(=O)O)cc1 (centres undefined)	1.4*	14*	1	1	6.0*	3	0
O=c1c2c(nc3cc(-c4ccccc4)[nH]n13)CCC2	0	15*	2	0	3	13*	1
O=C(Nc1cccc([N+](=O)[O-])c1)Nc1ccc2c(c1)OCCO2	0	13*	2	3	4	17*	1
SMILES	ssDAF-12 act	hgDAF12 agonist	DAX1 inh-1	DAX1 inh-2	hcDAF-12 act	hgDAF12 conf	LXRb DAF12 ctr
O=C(Nc1ccccc1O)c1ccc(Cl)cc1	1.3*	22*	2	4.4*	5.8*	29*	0
O=C(Nc1ccc2[nH]c(=S)sc2c1)c1ccccc1	-1	14*	3.7*	1	1	12*	1
CCc1ccc(-c2cc(C(=O)N/N=C/c3ccccn3)[nH]n2)cc1	0	18*	2	4.5*	4	3	0
O=C(Nc1ccccc1)c1cccc(C(=O)Nc2ccccc2)n1	-1	0	0	0	2	nt	nt
C/C(=C\c1ccccc1)C(=O)NCCc1ccccc1	0	19*	3	1	4	16*	0
COc1ccccc1NC(=O)OCCCN1CCC2(CCC(C)CC2)C1=O (centres undefined)	-2	0	-1	nt	0	nt	nt
CSc1ccc(/C=N/NC(=O)c2cccs2)cc1	0	16*	3	nt	6.3*	18*	1
Cc1ccc(N2CCN(/N=C\c3cccnc3)CC2)cc1	-1	-3	0	nt	-1	nt	nt
COc1ccc2c(c1)c(=O)oc1cc(OCC(=O)NC3CC3)ccc12	-2	3	0	0	1	nt	nt
CC(C)[C@H]1/C(=C/C2CC2)N2C(=O)C[C@@H](c3ccccc3)N=C2N1Cc1ccc2c(c1)OCO2	-2	0	-1	nt	-1	nt	nt
COC(=O)[C@]12C[C@H](CC(=O)NCCCN3CCCC3=O)C(=O)N(CCC3=CCCCC3)C1=C[C@H](C1CCCC1)O[C@@H]2C	-1	-4	-1	nt	-3	nt	nt
CC(C)(C)c1ccc(NC(=O)c2ccc(=O)[nH]n2)cc1	0	17*	2	5.6*	5	14*	1
NC(=O)N/N=C/c1sc(=O)n(-c2ccccc2)c1Cl	0	0	-1	1	2	nt	nt
COc1nc(OC)nc(N2CCC(C(=O)N(C)Cc3ccccc3F)CC2)n1	-1	1	-1	nt	-2	nt	nt
Cc1ccccc1S(=O)(=O)Nc1nc2ccccc2nc1N1CCc2ccccc2C1	0	14*	2	0	5	10	0
Cc1ccc(-c2nc(-c3ccncc3)no2)cc1	0	15*	1	3	4	15*	1
Cc1cccc(C(=O)Nc2nc3ncccn3c2-c2ccccc2)c1	-1	-2	-1	nt	0	nt	nt
